PubChem BioAssay
Calls of active or inactive are those of the source.

Assays:
[1] = small molecules captured by biotinylated probe aFSTL3 – biochemical, small-molecule microarray, fluorescence 635/667, stem cell growth factor project, primary screen (AID 1064); details: higher = more signal;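 further: measures binding of the biotinylated anti-FSTL3 antibody to printed compounds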
[2] = binders from COS7 lysate, DM2A8 probe, primary screen, torsin A project, cell lysate, small-molecule microarray, fluorescence 635/667 (AID 1065); details: higher = more signal, COS7 lysate expressing mutant human TOR1A
[3] = small molecules captured by biotinylated probe aFGF2 – biochemical, small-molecule microarray, fluorescence 635/667, stem cell growth factor project, primary screen (AID 1067); details: higher = more signal;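 further: measures binding of biotinylated aFGF2 protein to printed compounds on slides; z-score merges feature fluorescence and signal-to-noise across triplicate slides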
[4] = small molecules captured by biotinylated probe aFGF10 – biochemical, small-molecule microarray, fluorescence 635/667, stem cell growth factor project, primary screen (AID 1071); details: higher = more signal;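 further: score merges 667 nm spot intensity and signal to noise from triplicate slides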
[5] = molecular target: Neurogenic locus notch homolog protein 2 (Homo sapiens) (UniProt Q04721); assay: small molecules binding Notch2 protein – biochemical, small-molecule microarray, 635 nm fluorescence, stem cell growth factors, primary screen (AID 1073); details: higher = more signal
[6] = molecular target: Pro-neuregulin-1, membrane-bound isoform (Homo sapiens) (UniProt Q02297); assay: small molecules binding neuregulin-1 protein – biochemical, small-molecule microarray, fluorescence 635/667, psychiatric disease protein project, primary screen (AID 1075); details: NRG1 binding, 635 nm fluorescence, higher = more signal;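 further: score combines 667 nm spot fluorescence with signal to noise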
[7] = tested on: Neuregulin-1 EGF-like domain; assay: small molecules binding NRG1 EGF domain – biochemical, small-molecule microarray, 635 nm fluorescence, primary screen (AID 1081); details: higher = more signal;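 further: binding of the protein to compounds printed on small-molecule microarray slides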
[8] = FRG1 expression reporter modulators in myotubes – cell-based, C2C12 myotubes, firefly/Renilla luciferase, luminescence, FRG1 inhibition for FSHD, primary screen (AID 1084); details: FRG1 promoter luciferase, higher = more signal, called active from +8 up or from −8 down
[9] = small molecules captured by biotinylated probe aFST – biochemical, small-molecule microarray, fluorescence 635/667, stem cell growth factor project, primary screen (AID 1086); details: higher = more signal;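 further: score merges 667 nm fluorescence with signal-to-noise of each printed compound spot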
[10] = binders of probe aHhip on microarray, primary screen, stem cell growth factor project, biochemical, small-molecule microarray, fluorescence 635/667 (AID 1087); details: higher = more signal;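 further: score merges spot fluorescence at 667nm with spot signal to noise ratio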

Chain of Pro-neuregulin-1, membrane-bound isoform (Homo sapiens) (Q02297 whole entry, looked up, the tested form may be a part, canonical isoform): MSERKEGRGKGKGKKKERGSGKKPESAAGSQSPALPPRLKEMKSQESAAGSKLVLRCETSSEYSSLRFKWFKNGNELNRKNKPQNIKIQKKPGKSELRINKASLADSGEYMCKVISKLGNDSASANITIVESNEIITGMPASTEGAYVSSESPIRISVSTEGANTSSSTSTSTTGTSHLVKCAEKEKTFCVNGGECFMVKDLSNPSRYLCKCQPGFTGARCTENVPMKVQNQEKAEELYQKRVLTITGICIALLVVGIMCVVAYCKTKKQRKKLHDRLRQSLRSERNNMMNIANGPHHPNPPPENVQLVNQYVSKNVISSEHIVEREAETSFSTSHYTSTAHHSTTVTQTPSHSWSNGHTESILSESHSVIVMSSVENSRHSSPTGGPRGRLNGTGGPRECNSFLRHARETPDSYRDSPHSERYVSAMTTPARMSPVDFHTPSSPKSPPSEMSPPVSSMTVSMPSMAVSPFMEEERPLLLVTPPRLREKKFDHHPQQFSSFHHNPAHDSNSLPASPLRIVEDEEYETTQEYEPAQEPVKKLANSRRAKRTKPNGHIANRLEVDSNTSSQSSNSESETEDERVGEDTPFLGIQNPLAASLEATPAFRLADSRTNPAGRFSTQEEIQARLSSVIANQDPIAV
Chain of Neurogenic locus notch homolog protein 2 (Homo sapiens) (Q04721 whole entry, looked up, canonical isoform): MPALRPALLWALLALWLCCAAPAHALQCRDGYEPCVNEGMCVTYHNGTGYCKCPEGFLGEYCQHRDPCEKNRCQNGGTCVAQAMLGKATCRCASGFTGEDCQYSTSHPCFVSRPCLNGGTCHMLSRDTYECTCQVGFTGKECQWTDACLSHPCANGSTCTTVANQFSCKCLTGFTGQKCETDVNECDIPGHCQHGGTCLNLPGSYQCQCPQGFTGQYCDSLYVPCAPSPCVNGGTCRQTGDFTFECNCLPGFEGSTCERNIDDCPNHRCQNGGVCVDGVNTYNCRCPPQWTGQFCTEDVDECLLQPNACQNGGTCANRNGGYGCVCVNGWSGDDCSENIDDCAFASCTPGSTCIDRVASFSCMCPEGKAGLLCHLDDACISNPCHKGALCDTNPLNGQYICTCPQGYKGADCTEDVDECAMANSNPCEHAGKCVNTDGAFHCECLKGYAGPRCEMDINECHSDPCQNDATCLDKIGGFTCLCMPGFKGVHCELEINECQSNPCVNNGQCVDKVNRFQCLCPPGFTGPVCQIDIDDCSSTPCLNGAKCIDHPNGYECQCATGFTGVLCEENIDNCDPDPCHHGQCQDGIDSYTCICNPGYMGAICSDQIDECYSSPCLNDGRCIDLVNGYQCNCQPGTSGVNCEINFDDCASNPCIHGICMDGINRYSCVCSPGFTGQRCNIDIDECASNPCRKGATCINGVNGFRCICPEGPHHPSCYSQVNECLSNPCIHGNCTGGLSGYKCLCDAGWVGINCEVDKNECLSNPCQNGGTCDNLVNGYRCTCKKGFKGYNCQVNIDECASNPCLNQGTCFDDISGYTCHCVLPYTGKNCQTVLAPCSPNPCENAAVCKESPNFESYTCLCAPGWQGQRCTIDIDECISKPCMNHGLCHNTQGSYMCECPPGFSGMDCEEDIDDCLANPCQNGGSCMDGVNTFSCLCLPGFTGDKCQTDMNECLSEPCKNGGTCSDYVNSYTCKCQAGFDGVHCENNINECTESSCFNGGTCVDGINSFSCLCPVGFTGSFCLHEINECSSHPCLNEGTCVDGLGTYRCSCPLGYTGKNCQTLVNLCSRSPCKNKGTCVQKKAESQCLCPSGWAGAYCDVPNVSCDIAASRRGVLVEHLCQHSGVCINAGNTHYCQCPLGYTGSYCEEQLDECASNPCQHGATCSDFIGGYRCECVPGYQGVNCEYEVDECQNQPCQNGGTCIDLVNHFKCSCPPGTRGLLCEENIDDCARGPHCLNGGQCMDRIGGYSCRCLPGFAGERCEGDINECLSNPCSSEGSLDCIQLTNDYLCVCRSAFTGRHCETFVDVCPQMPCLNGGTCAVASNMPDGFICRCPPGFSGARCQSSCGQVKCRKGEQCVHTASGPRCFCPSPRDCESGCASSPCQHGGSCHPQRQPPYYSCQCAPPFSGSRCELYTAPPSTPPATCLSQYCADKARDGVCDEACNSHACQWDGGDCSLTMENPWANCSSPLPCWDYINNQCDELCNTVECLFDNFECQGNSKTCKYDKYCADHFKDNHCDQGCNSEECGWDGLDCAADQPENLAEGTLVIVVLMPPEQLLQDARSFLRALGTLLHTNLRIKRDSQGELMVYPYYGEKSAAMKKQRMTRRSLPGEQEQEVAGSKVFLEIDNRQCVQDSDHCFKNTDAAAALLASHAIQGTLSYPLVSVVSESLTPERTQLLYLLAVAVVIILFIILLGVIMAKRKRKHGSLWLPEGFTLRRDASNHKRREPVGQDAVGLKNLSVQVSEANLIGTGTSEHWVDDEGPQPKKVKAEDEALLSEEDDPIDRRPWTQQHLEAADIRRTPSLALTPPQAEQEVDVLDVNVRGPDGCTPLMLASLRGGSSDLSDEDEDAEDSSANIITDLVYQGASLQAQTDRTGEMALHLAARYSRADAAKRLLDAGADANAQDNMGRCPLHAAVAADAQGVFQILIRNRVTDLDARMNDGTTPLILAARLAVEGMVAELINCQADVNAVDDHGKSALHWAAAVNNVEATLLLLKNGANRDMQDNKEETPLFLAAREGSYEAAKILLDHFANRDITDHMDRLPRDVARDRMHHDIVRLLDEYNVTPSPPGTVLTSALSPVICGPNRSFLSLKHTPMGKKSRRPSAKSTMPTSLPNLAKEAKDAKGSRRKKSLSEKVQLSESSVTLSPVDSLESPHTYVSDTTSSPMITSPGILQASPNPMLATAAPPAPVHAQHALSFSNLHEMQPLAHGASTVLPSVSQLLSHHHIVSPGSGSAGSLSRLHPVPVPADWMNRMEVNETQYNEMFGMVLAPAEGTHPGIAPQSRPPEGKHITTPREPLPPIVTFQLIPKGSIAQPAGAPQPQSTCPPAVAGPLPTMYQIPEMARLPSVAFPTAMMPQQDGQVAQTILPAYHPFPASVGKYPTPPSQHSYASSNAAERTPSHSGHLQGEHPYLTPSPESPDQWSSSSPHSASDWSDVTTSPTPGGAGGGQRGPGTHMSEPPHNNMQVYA

SMILES	composite z-score [1]	composite z-score [2]	composite z-score [3]	composite z-score [4]	composite z-score [5]	composite z-score [6]	composite z-score [7]	z-score [8]	composite z-score [9]	composite z-score [10]
O=C(NCCC[N+]1=CC=NC1c1ccccc1)N1CCCc2nc(-c3ccc(Br)cc3)ccc21 (stereo not given)	-0.265	-0.14	-0.107	0.345	0.576	1.21	0.97	0.88 (inactive)	0.944	0.0373
CC(=O)OC[C@H]1O[C@H](C#CCC2CCCCC2)C=C[C@@H]1OC(C)=O	-0.785	0.547	-0.0739	0.494	0.207	0.833	0.828	1.23 (inactive)	-0.0607	-0.0618
COC(=O)[C@@H]1CC[C@H](C)[C@@H](c2ccc(Br)cc2)N1C[C@@H](O)CN=[N+]=[N-]	-0.463	0.054	-0.116	0.186	0.462	0.117	-0.0109	0.687 (inactive)	-0.139	0.0881
CON(C)C(=O)c1nnc2c(n1)[nH]c1ccccc12	-0.262	0.668	-0.165	0.494	0.448	0.0309	0.823	168 (active)	-0.128	-0.323
COC(=O)CC=C[C@@H](C)[C@@H](C=NOC(C)CN1CCCCc2nc(C)c(C)cc21)NS(=O)(=O)c1ccc(C)cc1 (stereo not given in full)	0.061	0.751	-0.0422	0.471	0.318	-0.279	-0.776	0.511 (inactive)	0.38	0.0735
CC(=O)OC[C@H]1O[C@@H](ON=C(C)CCC(=O)OC[C@H]2O[C@H](C#Cc3ccccc3)C=C[C@@H]2Oc2ccc(C)cc2)[C@H](OC(C)=O)[C@@H](OC(C)=O)[C@@H]1OC(C)=O	-0.65	0.745	0.0309	1.12	0.951	0.51	0.938	0.66 (inactive)	0.31	-0.0994
CC(CCC(=O)OC[C@H]1O[C@H](C#Cc2ccccc2)C=C[C@@H]1Oc1ccc(C)cc1)=NOC(C)CN1CCCc2nc(C)c(C)cc21 (stereo not given in full)	-0.293	0.0877	-0.0783	0.413	0.869	0.617	0.684	0.517 (inactive)	0.69	-0.0319
COC(=O)[C@H](C)NC(=O)CCC1CC(OC(=O)NCc2cccc3ccccc23)CC2(CCCC(COC(=O)NCCOc3ccccc3)O2)O1 (stereo not given in full)	-0.359	0.222	-0.0707	0.15	0.708	1.27	1.01	0.191 (inactive)	0.173	-0.169
CC(CCN1CCCc2nc(C)c(C)cc21)=NOC[C@@H](C)[C@H](OCc1ccccc1)C(C)C	-0.247	-0.325	-0.15	-0.0055	-0.766	-0.162	-0.995	-0.14 (inactive)	-0.342	0.236
O=C1C=C[C@@H](O)[C@@H]2[C@@H]3C(=O)N(Cc4ccccc4)C(=O)[C@@H]3CC[C@@H]12	-0.496	-0.0062	-0.171	0.373	0.632	0.159	0.543	-0.895 (inactive)	0.0563	0.226
O=C(NN=C1C[C@@H](O)[C@@H](O)[C@@H]2[C@@H]3C(=O)N(c4ccc(F)cc4F)C(=O)[C@@H]3CC[C@H]12)OCc1ccccc1	0.0775	1.04	-0.152	-0.0134	0.194	1.47	-0.0123	-0.823 (inactive)	0.991	0.0854
CC(=O)OC[C@H]1O[C@H](CC=NO[C@@H](C)c2cc(-c3c(C)cc(C)cc3C)no2)C=C[C@@H]1OC(C)=O	-0.357	-0.264	-0.1	0.149	0.0166	-0.291	-0.736	1.03 (inactive)	-0.122	-0.0994
CCOC(=O)CCN1C(=O)[C@H]2[C@H]3[C@H](O)[C@H](O)CC(=NO[C@@H]4O[C@H](CO)[C@@H](O)[C@H](O)[C@H]4O)[C@H]3CC[C@H]2C1=O	-0.379	0.508	0.0395	0.232	0.44	0.0332	0.569	0.261 (inactive)	0.857	-0.195
CCCNC(=O)OC[C@H]1O[C@H](CCON=C2c3cc(OC)ccc3O[C@H](c3cccc(OC)c3)[C@H]2O)C=C[C@@H]1Oc1ccc(OC)cc1	-0.231	0.768	-0.0647	0.884	1.17	0.64	0.93	0.446 (inactive)	0.167	-0.0237
CO[C@@H]1COC(=O)CC=C[C@H](C)[C@H](OC)COC(=O)[C@@H]2CCCN2C(=O)CC=C[C@H]1C	-0.811	1.74	-0.196	0.0967	-0.271	-0.285	0.158	-0.331 (inactive)	0.0991	-0.166
CCOC(=O)[C@H](Cc1ccccc1)NC(=O)CCC1CC(OC(=O)NCc2ccc3c(c2)OCO3)CC2(CCCC(COC(=O)NCCc3ccc(Cl)cc3)O2)O1 (stereo not given in full)	-0.415	0.388	-0.114	0.351	0.832	0.107	0.918	-0.327 (inactive)	-0.18	-0.0994
